Laboratory results as given in PubChem BioAssay (EPA / NIEHS).
Active and inactive are the calls of the source. Rule for the calls: active = hit-call score of the fitted dose curve at least 0.9, where 1 is the maximum; inactive = score below 0.9.

Experiments:
Conditions in all cases: mRNA level, 48 h; actives raise or lower the signal
[1] = read-out: Peroxisomal acyl-coenzyme A oxidase 1 (ACOX1) gene, ACOX1 (gene 51); assay: LTEA_HepaRG_ACOX1: Life Technologies and Expression Analysis (LTEA) Assay for Peroxisomal acyl-coenzyme A oxidase 1 (ACOX1) gene using HepaRG (AID 2283467)
Procedure, shortened: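 Differentiated human HepaRG cells were exposed in duplicate for 48 h in serum-free induction medium to eight half-log concentrations up to 100 uM in 0.5% DMSO. ACOX1 mRNA was then quantified by TaqMan qRT-PCR, normalized to ACTB, GAPDH and POLR2A.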

[2] = read-out: Alkaline Phosphatase, Placental (ALPP) gene, ALPP (gene 250); assay: LTEA_HepaRG_ALPP: Life Technologies and Expression Analysis (LTEA) Assay for Alkaline Phosphatase, Placental (ALPP) gene using HepaRG (AID 2283468)
Procedure, shortened: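 Differentiated human HepaRG cells were plated and cultured 48 h, then exposed in duplicate for 48 h in serum-free induction medium to eight half-log concentrations from 100 uM in 0.5% DMSO. ALPP mRNA was measured by TaqMan qRT-PCR, normalized to ACTB, GAPDH, POLR2A.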

[3] = read-out: Bcl-2 (BAD) gene, BAD (gene 572); assay: LTEA_HepaRG_BAD: Life Technologies and Expression Analysis (LTEA) Assay for Bcl-2 (BAD) gene using HepaRG (AID 2283469)
Procedure, shortened: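 Differentiated human HepaRG cells in serum-free induction medium were exposed in duplicate for 48 h to eight concentrations (top 100 uM, half-log steps, 0.5% DMSO). BAD mRNA was quantified by qRT-PCR normalised to ACTB, GAPDH and POLR2A, with bidirectional fitting versus DMSO.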

[4] = read-out: Bcl-2 (BAX) gene, BAX (gene 581); assay: LTEA_HepaRG_BAX: Life Technologies and Expression Analysis (LTEA) Assay for Bcl-2 (BAX) gene using HepaRG (AID 2283470)
Procedure, shortened: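 Differentiated human HepaRG cells, plated 48 h then switched to serum-free induction medium, were exposed 48 h to 8 half-log concentrations up to 100 uM in 0.5% DMSO; BAX mRNA measured by qRT-PCR, normalized to ACTB, GAPDH, POLR2A.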

[5] = read-out: adenosine kinase (ADK) gene, ADK (gene 132); assay: LTEA_HepaRG_ADK: Life Technologies and Expression Analysis (LTEA) Assay for adenosine kinase (ADK) gene using HepaRG (AID 2283471)
Procedure, shortened: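 ADK expression quantified by qRT-PCR, normalised to three housekeeping genes, after 48 h exposure of HepaRG cells to eight concentrations (top 100 uM, half-log steps, duplicate, 0.5% DMSO). Up- or down-regulation fitted relative to vehicle.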

[6] = read-out: Alpha-fetoprotein (AFP) gene, AFP (gene 174); assay: LTEA_HepaRG_AFP: Life Technologies and Expression Analysis (LTEA) Assay for Alpha-fetoprotein (AFP) gene using HepaRG (AID 2283472)
Procedure, shortened: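 Human HepaRG cells plated 48 h, then switched to serum-free induction medium and exposed in duplicate for 48 h to 8-point half-log series from 100 uM in 0.5% DMSO. AFP mRNA by qRT-PCR, normalized to ACTB, GAPDH, POLR2A; bidirectional fit versus DMSO.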

[7] = read-out: BCL2L11 (gene 10018); assay: LTEA_HepaRG_BCL2L11: Life Technologies and Expression Analysis (LTEA) Assay for Bcl-2 (BCL2L11) gene using HepaRG (AID 2283473)
Procedure, shortened: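 Differentiated human HepaRG cells in serum-free induction medium were exposed in duplicate for 48 h to eight concentrations (top 100 uM, half-log steps, 0.5% DMSO). BCL2L11 mRNA was quantified by TaqMan qRT-PCR, normalized to ACTB/GAPDH/POLR2A, bidirectional fit versus DMSO.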

[8] = read-out: Apolipoprotein A-V (APOA5) gene, APOA5 (gene 116519); assay: LTEA_HepaRG_APOA5: Life Technologies and Expression Analysis (LTEA) Assay for Apolipoprotein A-V (APOA5) gene using HepaRG (AID 2283474)
Procedure, shortened: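 Differentiated human HepaRG cells were exposed in duplicate for 48 h to eight half-log concentrations from 100 uM in 0.5% DMSO. APOA5 mRNA was quantified by TaqMan qRT-PCR, normalized to ACTB, GAPDH and POLR2A, and fitted bidirectionally against DMSO.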

[9] = read-out: Apoptosis regulator Bcl-2 (Homo sapiens) (UniProt P10415); assay: LTEA_HepaRG_BCL2: Life Technologies and Expression Analysis (LTEA) Assay for Bcl-2 gene using HepaRG (AID 2283475)
Procedure, shortened: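 Differentiated HepaRG cells in serum-free induction medium were exposed for 48 h to eight half-log concentrations up to 100 uM in 0.5% DMSO, in duplicate. BCL2 mRNA was quantified by TaqMan qRT-PCR normalised to ACTB, GAPDH and POLR2A, with bidirectional fitting versus DMSO.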

[10] = read-out: Bcl-2 (BID) gene, BID (gene 637); assay: LTEA_HepaRG_BID: Life Technologies and Expression Analysis (LTEA) Assay for Bcl-2 (BID) gene using HepaRG (AID 2283476)
Procedure, shortened: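 Differentiated HepaRG cells in serum-free induction medium were exposed in duplicate for 48 h to eight half-log concentrations up to 100 uM in 0.5% DMSO. BID mRNA was quantified by qRT-PCR, normalized to ACTB, GAPDH and POLR2A.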

[11] = read-out: Caspase-3 (Homo sapiens) (UniProt P42574); assay: LTEA_HepaRG_CASP3: Life Technologies and Expression Analysis (LTEA) Assay for cysteine-aspartic acid protease (CASP3) using HepaRG (AID 2283477)
Procedure, shortened: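 Differentiated human HepaRG cells in serum-free induction medium were exposed 48 h to 8-point half-log concentrations from 100 uM (0.5% DMSO vehicle). CASP3 mRNA was measured by qRT-PCR, normalised to ACTB, GAPDH and POLR2A, with bidirectional fitting against DMSO.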

[12] = read-out: Cytochrome P450 (CYP24A1), CYP24A1 (gene 1591); assay: LTEA_HepaRG_CYP24A1: Life Technologies and Expression Analysis (LTEA) Assay for Cytochrome P450 (CYP24A1) using HepaRG (AID 2283478)
Procedure, shortened: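 Differentiated HepaRG cells, pre-cultured 48 h, were exposed in duplicate for 48 h in serum-free induction medium to 8 half-log concentrations (top 100 uM, 0.5% DMSO). CYP24A1 mRNA was quantified by TaqMan qRT-PCR, normalized to ACTB/GAPDH/POLR2A, fitted bidirectionally versus DMSO.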

[13] = read-out: Cytochrome P450 (CYP1A2), CYP1A2 (gene 1544); assay: LTEA_HepaRG_CYP1A2: Life Technologies and Expression Analysis (LTEA) Assay for Cytochrome P450 (CYP1A2) using HepaRG (AID 2283479)
Procedure, shortened: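 Differentiated human HepaRG cells in serum-free induction medium were exposed in duplicate for 48 h to 8-point half-log concentrations up to 100 uM in 0.5% DMSO. CYP1A2 mRNA measured by qRT-PCR, normalized to ACTB, GAPDH, POLR2A; bidirectional fit vs DMSO.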

[14] = read-out: cysteine-aspartic acid protease (CASP8), CASP8 (gene 841); assay: LTEA_HepaRG_CASP8: Life Technologies and Expression Analysis (LTEA) Assay for cysteine-aspartic acid protease (CASP8) using HepaRG (AID 2283480)
Procedure, shortened: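 Differentiated human HepaRG cells, plated 48 h then switched to serum-free induction medium, were exposed in duplicate for 48 h to 8 half-log concentrations up to 100 uM in 0.5% DMSO. CASP8 mRNA was quantified by qRT-PCR, normalized to ACTB/GAPDH/POLR2A.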

[15] = read-out: Cytochrome P450 (CYP2B6), CYP2B6 (gene 1555); assay: LTEA_HepaRG_CYP2B6: Life Technologies and Expression Analysis (LTEA) Assay for Cytochrome P450 (CYP2B6) using HepaRG (AID 2283481)
Procedure, shortened: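 Differentiated HepaRG cells, serum-free induction medium, exposed 48 h in duplicate to 8-point half-log concentrations from 100 uM in 0.5% DMSO. CYP2B6 mRNA by qRT-PCR, normalized to ACTB, GAPDH, POLR2A; bidirectional fit versus DMSO.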

[16] = read-out: Cytochrome P450 2C19 (Homo sapiens) (UniProt P33261); assay: LTEA_HepaRG_CYP2C19: Life Technologies and Expression Analysis (LTEA) Assay for CYP2C19 using HepaRG (AID 2283482)
Procedure, shortened: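 Differentiated human HepaRG cells were exposed for 48 h in serum-free induction medium to 8 concentrations (top 100 uM, half-log steps, 0.5% DMSO). CYP2C19 mRNA was measured by qRT-PCR, normalized to ACTB/GAPDH/POLR2A, and fitted bidirectionally against DMSO.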

[17] = read-out: CYP2C8 (gene 1558); assay: LTEA_HepaRG_CYP2C8: Life Technologies and Expression Analysis (LTEA) Assay for CYP2C8 using HepaRG (AID 2283483)
Procedure, shortened: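 Differentiated human HepaRG cells were exposed for 48 h in serum-free induction medium to eight half-log concentrations up to 100 uM in 0.5% DMSO, in duplicate. CYP2C8 mRNA was measured by TaqMan qRT-PCR, normalized to ACTB, GAPDH and POLR2A, and fitted bidirectionally against DMSO.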

[18] = read-out: CYP2C9 (gene 1559); assay: LTEA_HepaRG_CYP2C9: Life Technologies and Expression Analysis (LTEA) Assay for CYP2C9 using HepaRG (AID 2283484)
Procedure, shortened: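 Differentiated human HepaRG cells were exposed 48 h in serum-free induction medium to eight half-log concentrations up to 100 uM in 0.5% DMSO. CYP2C9 mRNA was measured by qRT-PCR, normalized to ACTB, GAPDH and POLR2A, and fitted bidirectionally against DMSO.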

[19] = read-out: CYP2E1 (gene 1571); assay: LTEA_HepaRG_CYP2E1: Life Technologies and Expression Analysis (LTEA) Assay for CYP2E1 using HepaRG (AID 2283485)
Procedure, shortened: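 HepaRG cells in serum-free induction medium exposed 48 h to test chemicals, 8 half-log concentrations up to 100 uM in 0.5% DMSO, duplicate. CYP2E1 mRNA by qRT-PCR, normalized to ACTB, GAPDH, POLR2A; bidirectional fit versus DMSO.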

Measured: AC50

Sequence of Apoptosis regulator Bcl-2 (Homo sapiens) (P10415 whole entry, looked up): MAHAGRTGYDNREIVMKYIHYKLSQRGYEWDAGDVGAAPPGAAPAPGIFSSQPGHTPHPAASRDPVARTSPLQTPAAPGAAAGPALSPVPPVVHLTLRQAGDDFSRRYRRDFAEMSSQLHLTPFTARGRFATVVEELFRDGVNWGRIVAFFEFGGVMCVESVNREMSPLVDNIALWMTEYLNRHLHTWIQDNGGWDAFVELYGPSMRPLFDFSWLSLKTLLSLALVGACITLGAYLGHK
Sequence of Caspase-3 (Homo sapiens) (P42574 whole entry, looked up): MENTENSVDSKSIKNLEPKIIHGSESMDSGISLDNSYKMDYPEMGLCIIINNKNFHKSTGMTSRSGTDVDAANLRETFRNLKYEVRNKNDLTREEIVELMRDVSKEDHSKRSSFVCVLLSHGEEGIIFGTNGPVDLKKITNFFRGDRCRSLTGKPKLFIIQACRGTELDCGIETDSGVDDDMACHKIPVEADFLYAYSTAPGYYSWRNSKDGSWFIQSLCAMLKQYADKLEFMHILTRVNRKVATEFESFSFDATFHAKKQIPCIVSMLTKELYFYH
Sequence of Cytochrome P450 2C19 (Homo sapiens) (P33261 whole entry, looked up): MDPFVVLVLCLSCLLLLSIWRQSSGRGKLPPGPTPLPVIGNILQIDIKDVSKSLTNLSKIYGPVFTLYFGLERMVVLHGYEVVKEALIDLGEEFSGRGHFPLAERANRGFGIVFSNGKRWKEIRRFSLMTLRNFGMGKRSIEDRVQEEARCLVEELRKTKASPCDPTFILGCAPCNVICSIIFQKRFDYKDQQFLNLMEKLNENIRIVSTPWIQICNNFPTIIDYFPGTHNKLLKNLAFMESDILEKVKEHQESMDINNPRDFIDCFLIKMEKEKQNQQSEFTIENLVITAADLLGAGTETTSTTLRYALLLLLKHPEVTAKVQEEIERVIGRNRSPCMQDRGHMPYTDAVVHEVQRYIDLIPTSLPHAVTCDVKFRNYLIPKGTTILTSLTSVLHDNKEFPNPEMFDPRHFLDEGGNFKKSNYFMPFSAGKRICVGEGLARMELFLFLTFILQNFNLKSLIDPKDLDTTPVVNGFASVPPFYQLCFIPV

O=C(Nc1ccc(Cl)cc1)Nc1ccc(Cl)c(Cl)c1
inactive: [3] | [6] | [7] | [10] | [12] | [14]
active: [1] 18.5 µM | [2] 19.6 µM | [4] 29.2 µM | [5] 22.6 µM | [8] 21.4 µM | [9] 11.9 µM | [11] 13.3 µM | [13] 11.8 µM | [15] 19.2 µM | [16] 22.6 µM | [17] 87.1 µM | [18] 16.9 µM | [19] 15.8 µM

CC(=O)N1CCN(c2ccc(OC[C@H]3CO[C@](Cn4ccnc4)(c4ccc(Cl)cc4Cl)O3)cc2)CC1
inactive: [3] | [7] | [10] | [11]
active: [1] 18.1 µM | [4] 11.8 µM | [5] 65 µM | [6] 19.1 µM | [8] 17.8 µM | [9] 11.5 µM | [13] 26 µM | [14] 82.8 µM | [15] 12.7 µM | [17] 22.9 µM | [18] 12.7 µM | [19] 12.9 µM

O=C1CCC(C2CCCCC2)CC1
active: [13] 72.5 µM
not listed: [2]
inactive: all other assays above

CN(C)c1ccc(C(=C2C=CC(=[N+](C)C)C=C2)c2ccc(N(C)C)cc2)cc1
inactive: [4] | [10] | [12] | [14]
active: [1] 12.9 µM | [5] 20.7 µM | [6] 1.91 µM | [7] 23.5 µM | [8] 5.32 µM | [9] 5 µM | [11] 12.1 µM | [13] 2.05 µM | [15] 3.45 µM | [16] 5.94 µM | [17] 3.61 µM | [18] 3.82 µM | [19] 2.31 µM

O=C(O)Cc1cc(I)c(Oc2ccc(O)c(I)c2)c(I)c1
inactive: [3] | [5] | [7] | [10] | [11] | [12] | [14] | [17]
active: [1] 86 µM | [2] 76.9 µM | [4] 87.2 µM | [6] 74.7 µM | [8] 84.9 µM | [9] 84 µM | [13] 2.37 µM | [15] 93.8 µM | [16] 93.1 µM | [18] 79.5 µM | [19] 70.6 µM

CCCC(=O)OCCC(C)C
active: [13] 50 µM
not listed: [2]
inactive: all other assays above

Oc1ccc2ccccc2c1
active: [13] 78.1 µM
not listed: [2]
inactive: all other assays above
